# Measurements reported in PubChem BioAssay AID1508600 (Functional Genomics Laboratory (NCATS/FGL), 2020).
# Out of some 53,000 sequences screened, about 3,700 (7%) were called active. Shown is part of a subset that was picked to be rich in actives. Values without a mark were called inactive.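 Rule for the calls: active = gene knockdowns whose robust z-score for IL-1 alpha signal is at least 2 or at most -2, so actives lie on both sides; inactive = the rest.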
# Experiment: Components of the Cytosolic LPS Sensing Pathway: Gene Identification via Genome-wide siRNA Screen
# Conditions: RAW264.7 macrophages, IL-1a HTRF, actives lie on both sides, screened at 100 nM (by protocol), cells primed 5 h with Pam3CSK4 first
# Text: Non-canonical inflammasome activation by cytosolic LPS is a critical component of the host response to Gram-negative bacterial infection, however we lack a comprehensive understanding of the cellular processes that control this pathway. Here we describe a genome-wide siRNA screen to identify genes regulating the mouse macrophage IL-1 alpha response to cytosolic LPS.
# RAW264.7 cells were maintained in complete DMEM media, comprising DMEM with 4.5 g/L glucose, 10% FBS (Gemini Bio-Products, West Sacramento, CA), 2 mM Glutamine (Lonza) and 20 mM HEPES (Lonza), hereafter complete DMEM.
# The RNAi screen was conducted in 384-well format using the Ambion Silencer Mouse Genome siRNA Library (#4391425), which consists of three unique, nonoverlapping, nonpooled siRNAs for each of 17,000 gene targets. siRNA reagents ([…]) were stamped into 384-well white flat-bottom microplates (Corning, 3570) using a Velocity11 VPrep liquid handling system (Agilent) integrated into a BioCel robotic platform (Agilent) in columns 1-22, leaving columns 23-24 empty for negative (Ambion, Negative control #1) and positive (mouse Casp4) controls, respectively. The median value of each plate's negative control column was used to normalize sample wells, and the positive control was used to assess transfection efficiency and assay performance.
# Lipofectamine RNAiMAX Transfection Reagent ([…]; Invitrogen) was added in […] serum-free, antibiotic-free media to plate wells using a Thermo Scientific Matrix WellMate and Microplate Stacker. Plates were incubated for 45 min at room temperature to allow for the sufficient formation of siRNA-lipid complexes. Cells were seeded at a density of 1x10^4 cells per well in 20 microL media containing 20% (vol/vol) FBS without antibiotics. The final concentration of siRNA in each well was 100 nM. Cells were cultured for 48h at 37 degrees C in 5% CO2 before addition of […] of TLR ligand Pam3CSK4 for 5 hours. The medium was then removed, replaced with […] growth media and cell were transfected with […] of LipidA and TransIT-TKO (Mirus) for 24 hour. At the end of the LipidA treatment, […] of supernatant was transferred to a 384 Greiner Bio-one non-binding low volume plate and […] of IL-1a HTRF reagent (Cisbio, 62MIL1APEH) was added and incubated at room temperature overnight. The plates were read on an EnVision plate reader (PerkinElmer). Cell viability was measured by adding 20ul Cell Titer Glo to the original plate and running a luminescence read on the EnVision. The quantified IL-1a signal for each siRNA gene-targeted well was divided by the median of the negative control wells and multiplied by 100 to achieve a negative control normalized value for each well/siRNA. This normalized value was then used to generate a robust z-score by first taking the log of each value and then by subtracting the median and dividing by the […].
row,Sequence,z-score
1,GGAUCACCCAUACAGGAACTT against Pla2g2f,-2.1 (active)
2,GGAGCUAGACAAAACUAAATT against Vmn2r81,-0.882
3,GCCCUUAUGGACGAAAUUUTT against Ang2,0.0523
4,CCUUCUAGAUGUCUUAAGATT against Zfp41,-0.244
5,GGUAGAGGAUCUCUCUAAATT against Fbxo44,-0.444
6,GGUUCAAGGGCCAGAUCCUTT against Rpl32,0.887
7,GGCUUUACGAGGAAAAAGGTT against Pex1,2.09 (active)
8,CCUGUAUUUUACGAUCUUUTT against Best1,0.103
9,GGCAGUUAUGAUAAAGAUUTT against Slc25a16,-0.896
10,GGCGAGAGAGAUGAGUAAATT against Smim3,-1.63
11,GGCAAAAAUGAGAAAGAGATT against Hebp2,-0.643
12,GCUCUUAAAACCCACCUGATT against Gzf1,-1.97
13,GGAGUCAGUACUGUAAAAUTT against Rin2,-1.91
14,GGAAAUCGAUUCUCAUGAUTT against St6gal2,0.00146
15,GGACUACCUAUGGUUAAAATT against Nup93,-1.58
16,GCAACGUGGUCAUCAAUCUTT against Ndufa9,-0.743
17,GCGGAAAGGCCAAACGAUUTT against Inhbb,-0.734
18,CGACAAACUACAUAGCAGATT against Brms1,0.823
19,GGACAGCUUCCGAAACUAUTT against Miox,0.349
20,CCCUGGCCAAACAUAGUGGTT against Efcab12,0.278
21,GGUUACAUAUCAGUUGAAATT against Slc35a3,0.032
22,GAGACAUCCUCUUCACCAUTT against Olfr495,-1.25
23,CCUCACAAUAUCUUUAGAATT against Cep162,-0.0322

row,Sequence,z-score
1,GGAUGUUAAAGCAAGUGUATT against Olfr1153,0.169
2,GGUUUUUCUUCUGCUGGUGTT against Olfr1256,1.64
3,GGUGUACAUGGACAUCAAGTT against Ppie,0.0171
4,CCAUGUUCGGACGUGGUCUTT against Shkbp1,-1.17
5,GGUGCUUUCUGGAUGAAGATT against Akirin1,-0.282
6,GGAGCCAUGCUAAGAGCAUTT against Dbil5,0.494
7,GCUUUACGAUACUCCAUAUTT against Shd,-0.506
8,CCUCUUUCGACAAGAGCUCTT against Atp1a3,0.904
9,GGGAGAAGUAAGUGUUAUCTT against Npy2r,3.86 (active)
10,GGCGGAGUAGACUUCAUAUTT against Olfr593,0.363
11,GCUAAUAACUGUUCACAUATT against Magi1,1.97
12,GGUUUCUUGCCAAGAAAUUTT against Asic5,-0.359
13,GCGCAGUCAGACCAUAUAUTT against Fbxl5,-0.874
14,GGAAUUAUCUUCAUCCCUGTT against Abhd10,-4.79 (active)
15,GCCUAUUGUCAGAAAAGUUTT against Usp4,-0.385
16,GGAUGAACCAAACCAAUAATT against Mgat4d,2.24 (active)
17,GCUUACUAAUGCGGAUUACTT against 5330438D12Rik,-2.41 (active)
18,GGAAAUCGUGCGUGGCUACTT against Phpt1,1.57
19,GGUACUCUCAUUAUCUUUCTT against Tlr8,-0.217
20,GGAUAUGAAACAAUAACAGTT against Arid5b,-0.349
21,GGGUUCAAGAGAUGGGAAUTT against Efna5,0.453
22,CGACCAGAGUGGAUACCUGTT against Ocm,1.98
23,CCUAAACUCACUCUUGUGUTT against Chrna6,-0.000677

row,Sequence,z-score
1,GGUCACAGCAAGUUAAUAATT against Ranbp9,-2.1 (active)
2,GGAGUAUGAAUGCUAUGUCTT against Fsd2,-3.24 (active)
3,CGUGAUGAAUGAGAAUAACTT against Maea,0.584
4,GGUGAAACCCUGAAAGUCCTT against Tmem154,-0.169
5,GGCUGUGCGUGUUACAAAATT against Erlin1,0.501
6,GCAUAACUUAAACUGCUCATT against Zfp12,1.91
7,GCGCGACAAAUCGUAGGCUTT against Mamstr,-2.13 (active)
8,GGCAGCUCUGACUUUAUAATT against Klhdc3,-1.63
9,CGGGCUCAGGUAAAACUCUTT against Ddx31,-0.217
10,GGGUCUUCAGUAUUAACACTT against Yae1d1,2.62 (active)
11,CCCUCCGAAAAUUUUUCUGTT against Defb14,-0.363
12,GGAAGACUUUCUGGACAUATT against Sgk2,2.44 (active)
13,GGACCAAGGCUUUAUGAACTT against Crygn,0.404
14,GGAGAAAUUGCCUUUGAUCTT against Pdik1l,0.416
15,GGUGAGAUGGUUCAACAUGTT against Olfr77,1.7
16,CCCUUGAUUAAGUGGAUUATT against Tgfa,1.19
17,GGCCACUUGUCUCAUUGUGTT against Xlr4c,-1.93
18,GCAAGUCCUCUACCUUCUCTT against Vmn1r210,-1.65
19,GCAACUGAGAGAUGUCAUCTT against Gbp6,-0.806
20,UCUUACAAACUAGCUCUCCTT against Crabp2,-0.777
21,GCUCCUAAAAAGGCUCUUUTT against H2ac18,-0.463
22,GCCGCACCGAAAGUGAAAUTT against Copz2,-0.391
